Values joined by “and” are separate entries in the source; they are usually repeats but may differ in a detail not shown here. Identical values can stand only once. Results filed as inconclusive are left out. Active and inactive are the calls of the source. Unless noted, calls follow the shape of the dose curve; as a rule, active = well fitted curve in the direction sought with a large enough effect; inconclusive = small, poorly fitted or top-dose-only effect, or another doubt; inactive = no such curve, though single readings can be large; an effect the other way counts as inactive or inconclusive.
Experiments:
[1] = Cell Viability - MRC5 (AID 434; calls by dose curve;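 also: potency is read from the fitted curve at half-maximal effect; cells exposed to compound for 40 hours at 37 °C; potency reflects cytotoxicity seen as loss of intracellular ATP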); conditions: MRC5 lung fibroblast viability, qHTS
Outline: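 ATP luminescence read-out (CellTiter-Glo, 20 min RT) after 40 hr, 37 °C compound exposure of 1500 MRC5 cells/well. Data normalized to DMSO (basal) and 100 uM tamoxifen (100% inhibition); AC50 from standard Hill equation.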

[2] = Cell Viability - SK-N-SH (AID 435; calls by dose curve; also: potency is read from the fitted curve at half-maximal effect); conditions: SK-N-SH neuroblastoma cell viability qHTS
Outline: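 Luminescent ATP signal served as the viability read-out after 40 hours of compound treatment of human neuroblastoma SK-N-SH cells. Concentration-response data, scaled between DMSO and 100 uM tamoxifen, gave AC50 values by standard Hill modeling.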

[3] = Cell Viability - H-4-II-E (AID 543); also: % is scaled to controls: 0 for no effect and ±100 for the full control effect; nearly all actives have a fitted effect of over 35% in size
Outline: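 CellTiter-Glo luminescence (intracellular ATP) measured after 40 h compound exposure at 37 °C in H-4-II-E rat hepatoma cells seeded at 1500/well. Values are AC50s fitted with the standard Hill equation.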

[4] = Cellular Toxicity (caspase-3) Jurkat (AID 655); conditions: Jurkat caspase-3 activation, luminescence, DMSO = 0%, tamoxifen = 100%; at 92.2 µM (top of the series);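 also: cells exposed to compound for 16 h at 37 °C before reading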
Outline: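 5000 Jurkat cells/well; compound 16 hr, 37 °C; Caspase-Glo 3/7 added, 20 min RT; luminescence read. Norm: DMSO = 0%, tamoxifen 100 uM = 100%. AC50, Hill model.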

[5] = Cell Viability - LYMP1-003 - Assay at 40 hr (AID 964); also: nearly all actives have a fitted effect of over 60% in size; also: potency is read from the fitted curve at half-maximal effect
Outline: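 Viability is taken as cellular ATP, read by CellTiter-Glo luminescence after 40 h of compound exposure at 37 C. Cells: human lymphoblastoid line LYMP1-003 at 2500/well; AC50 values derived by Hill-equation fitting of concentration-response data.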

[6] = Cell Viability - LYMP2-023 (AID 975);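 also: cells exposed to compound for 24 hours at 37 °C; nearly all actives have a fitted effect of over 55% in size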; also: potency is read from the fitted curve at half-maximal effect
Outline: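 Intracellular ATP, read by CellTiter-Glo luminescence, reports viability after 24 hr compound exposure at 37 C. 2500 lymphoblastoid cells/well (LYMP2-023) seeded 5 hr beforehand; Hill fits give AC50; positive control tetraoctylammonium bromide.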

[7] = Cell Viability - LYMP2-012 (AID 982);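 also: cellular ATP by luciferase luminescence where a drop means cytotoxicity; cells exposed to compound for one day before reading; nearly all actives have a fitted effect of over 55% in size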; also: potency is read from the fitted curve at half-maximal effect
[8] = biological target: Peroxisome proliferator-activated receptor gamma (Homo sapiens) (UniProt P37231); test: qHTS assay for small molecule agonists of peroxisome proliferator-activated receptor gamma signaling (AID 588536; active = well fitted curve in the direction sought with a large enough effect in the signal ratio, with a control signal flat, not every such curve was filed as active; the % refers to the signal ratio;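 also: 0% = DMSO basal wells and 100% = rosiglitazone at 2 µM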)
Peroxisome proliferator-activated receptor gamma (Homo sapiens), sequence (P37231 whole entry, looked up): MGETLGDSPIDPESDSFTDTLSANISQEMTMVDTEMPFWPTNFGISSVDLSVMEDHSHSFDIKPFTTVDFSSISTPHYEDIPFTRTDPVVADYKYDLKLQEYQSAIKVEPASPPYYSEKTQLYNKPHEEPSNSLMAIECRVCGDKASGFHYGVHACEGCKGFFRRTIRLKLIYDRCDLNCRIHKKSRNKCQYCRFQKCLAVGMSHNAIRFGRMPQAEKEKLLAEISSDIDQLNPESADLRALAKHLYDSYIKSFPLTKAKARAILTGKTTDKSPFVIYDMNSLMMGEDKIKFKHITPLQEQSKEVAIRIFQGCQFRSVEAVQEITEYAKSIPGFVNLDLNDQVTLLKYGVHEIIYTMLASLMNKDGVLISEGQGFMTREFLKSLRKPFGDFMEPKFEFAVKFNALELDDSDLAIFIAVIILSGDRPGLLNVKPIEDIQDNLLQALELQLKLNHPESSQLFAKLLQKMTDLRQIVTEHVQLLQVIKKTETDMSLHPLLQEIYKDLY
Outline: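 Using GeneBLAzer HEK293 cells, response was quantified by CCF4 fluorescence and normalized between basal DMSO (0%) and rosiglitazone 2 uM (100%); curves yielded half-maximal stimulation concentration and efficacy.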

[9] = biological target: Thyroid hormone receptor beta (Homo sapiens) (UniProt P10828); test: qHTS assay for small molecule antagonists of thyroid hormone receptor beta signaling (AID 588547; active = well fitted inhibition curve with a large enough effect in the signal ratio, with a control signal flat, not every such curve was filed as active; the % refers to the signal ratio;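 also: cells stimulated with 0.4 nM T3 agonist during compound exposure; % is scaled to controls: 0 for no effect and ±100 for the full control effect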); conditions: TR-UAS-bla HEK293, beta-lactamase ratio, antagonist mode, 18 h
Thyroid hormone receptor beta (Homo sapiens), sequence (P10828 whole entry, looked up): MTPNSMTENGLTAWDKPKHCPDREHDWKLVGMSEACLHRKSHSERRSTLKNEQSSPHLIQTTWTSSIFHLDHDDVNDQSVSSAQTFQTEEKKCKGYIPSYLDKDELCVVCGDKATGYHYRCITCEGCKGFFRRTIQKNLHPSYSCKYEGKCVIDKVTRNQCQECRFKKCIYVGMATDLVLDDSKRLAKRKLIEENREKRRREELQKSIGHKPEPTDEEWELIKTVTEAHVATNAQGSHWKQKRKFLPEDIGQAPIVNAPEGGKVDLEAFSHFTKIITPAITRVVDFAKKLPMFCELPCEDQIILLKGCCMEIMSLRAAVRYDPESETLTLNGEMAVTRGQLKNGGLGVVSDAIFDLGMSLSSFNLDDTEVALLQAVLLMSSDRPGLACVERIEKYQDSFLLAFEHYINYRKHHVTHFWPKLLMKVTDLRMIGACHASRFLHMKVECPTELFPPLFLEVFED
Outline: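 TR-UAS-bla GripTite HEK293 cells in 2% charcoal/dextran FBS medium; compounds 0.59 nM to 92 uM with T3 at 0.4nM final, 18 h at 37 C. Beta-lactamase read by CCF4 fluorescence (460/530 nm); Hill fits gave IC50 and efficacy.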

[10] = qHTS assay for small molecule agonists of the antioxidant response element (ARE) signaling pathway measured by Nrf2-dependant transcriptional activity (AID 720636; active = well fitted curve in the direction sought with a large enough effect in the repeat runs; an effect the other way counts as inactive or inconclusive;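 also: HepG2 cells with an ARE-driven luciferase reporter; % of control where 0% means no effect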)
Outline: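 Attachment 6 hr at 37 C, then compound versus DMSO vehicle for 16 hr in ARE-luc HepG2 cells (1% dialyzed FBS); luminescence recorded 30 min after ONE-Glo addition at room temperature.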

[11] = qHTS profiling for inhibitors of Plasmodium falciparum proliferation (AID 504749);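 also: 0% = DMSO vehicle and full inhibition = artemisinin control; nearly all actives have a fitted effect of over 60% in size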; conditions: P. falciparum in erythrocytes, SYBR Green DNA, 72 h, at 28.7 µM (top of the series)
Outline: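 Each compound contacts P. falciparum-infected red blood cells for 72 h at 37 C; lysis buffer (Tris, EDTA, saponin, Triton X, SYBR Green I) is added and fluorescence measured next morning; values normalized to controls.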

[12] = Cell Viability - LYMP2-009 (AID 968); also: nearly all actives have a fitted effect of over 55% in size; also: potency is read from the fitted curve at half-maximal effect
[13] = Cell Viability - LYMP2-019 (AID 973); also: nearly all actives have a fitted effect of over 55% in size; also: potency is read from the fitted curve at half-maximal effect
Outline: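 AC50 values come from Hill-equation fits of luminescent intracellular ATP (CellTiter-Glo, 30 min, room temperature) following 24 h compound exposure at 37 C. Cells: LYMP2-019 lymphoblastoid line, 2500 per well, in complete culture medium.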

[14] = qHTS assay for small molecule agonists of retinoid X receptor alpha signaling (AID 588544; calls by dose curve;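 as to activation: 0% = DMSO basal wells and 100% = reference agonist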); conditions: HEK293T RXRa-UAS-bla, beta-lactamase reporter, 18 h; 530 nm emission
[15] = biological target: Retinoic acid receptor RXR-alpha (Homo sapiens) (UniProt P19793); test: as above
Retinoic acid receptor RXR-alpha (Homo sapiens), sequence (P19793 whole entry, looked up): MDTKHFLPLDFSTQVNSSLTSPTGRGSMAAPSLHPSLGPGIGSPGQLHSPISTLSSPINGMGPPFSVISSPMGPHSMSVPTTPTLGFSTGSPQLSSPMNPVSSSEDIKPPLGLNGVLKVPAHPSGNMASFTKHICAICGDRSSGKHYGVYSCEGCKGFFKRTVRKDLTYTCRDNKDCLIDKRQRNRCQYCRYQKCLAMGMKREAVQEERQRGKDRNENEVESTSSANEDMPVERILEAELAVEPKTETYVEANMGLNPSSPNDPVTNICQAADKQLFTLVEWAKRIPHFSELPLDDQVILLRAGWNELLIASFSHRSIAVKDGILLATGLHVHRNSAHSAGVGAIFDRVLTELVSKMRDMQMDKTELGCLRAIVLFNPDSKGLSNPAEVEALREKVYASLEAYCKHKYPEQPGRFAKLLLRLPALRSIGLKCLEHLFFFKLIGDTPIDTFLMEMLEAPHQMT

[16] = qHTS assay for small molecule antagonists of retinoid X receptor alpha signaling (AID 588546; active = well fitted inhibition curve with a large enough effect in the signal ratio, with a control signal flat, not every such curve was filed as active; the % refers to the signal ratio;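 also: cells stimulated with 9-cis-retinoic acid as agonist; % is scaled to controls: 0 for no effect and ±100 for the full control effect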); conditions: HEK293T RXRa-UAS-bla, beta-lactamase ratio, antagonist mode; measured here: W530 green channel, cytotoxicity proxy
Outline: (§1)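 Beta-lactamase reporter inhibition, read as CCF4 fluorescence ratio (ex 405, em 460/530 nm) after 2 h at RT. HEK293T UAS-bla cells, 2500/well, were stimulated with 9-cis-RA at 500 or 100 nM final alongside test compound for 18 h at 37 C.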

[17] = biological target: Retinoic acid receptor RXR-alpha (Homo sapiens) (UniProt P19793); test: as above; conditions: HEK293T RXRa-UAS-bla, beta-lactamase ratio, antagonist mode
Outline: as §1

SMILES: ClC1=C(Cl)C2(Cl)C3C4CC(C5OC45)C3C1(Cl)C2(Cl)Cl (stereo unspecified)
- Potency [1]: > 92 µM (inactive)
- Potency [2]: > 92 µM (inactive)
- Potency [3]: inactive
- caspase-3 activation [4]: 28.4% (inactive)
- Potency [5]: 10 µM (active)
- Potency [6]: 39.8 µM (active)
- Potency [7]: 39.8 µM (active)
- outcome [8]: inactive
- activity change % (negative = inhibition) [9]: -28.8% (inactive)
- outcome [10]: inactive
- activity, negative = inhibition ([11]; parasite line A): -12.8% (inactive)
- activity, negative = inhibition ([11]; parasite line B): -9.6% (inactive)

SMILES: ClC(Cl)=C(c1ccc(Cl)cc1)c1ccc(Cl)cc1
- Potency [1]: > 92 µM (inactive)
- Potency [2]: > 92 µM (inactive)
- Potency [3]: inactive
- caspase-3 activation [4]: 0.557% (inactive) and 1.81% (inactive)
- Potency [5]: inactive
- Potency [12]: inactive
- Potency [13]: inactive
- Potency [6]: inactive
- Potency [7]: inactive
- outcome [8]: inactive
- max response [14]: 8.46%
- Potency [15]: inactive
- max response [16]: -0.142% and -15.3%
- max response [17]: -7.07% (inactive) and 0.666% (inactive)
- activity change % (negative = inhibition) [9]: 0.649% (inactive) and 24.3% (inactive) and -8.25% (inactive)
- outcome [10]: inactive

SMILES: C=CCc1ccc(OC)cc1
- Potency [1]: > 92 µM (inactive)
- Potency [2]: > 92 µM (inactive)
- Potency [3]: inactive
- caspase-3 activation [4]: 0.324% (inactive)
- Potency [5]: inactive
- Potency [12]: inactive
- Potency [13]: inactive
- Potency [6]: inactive
- Potency [7]: inactive
- outcome [8]: inactive
- max response [14]: -5.04%
- Potency [15]: inactive
- max response [16]: -1.65%
- max response [17]: 6.28% (inactive)
- activity change % (negative = inhibition) [9]: -7.69% (inactive)
- outcome [10]: inactive

SMILES: CCc1cccc(CC)c1N(COC)C(=O)CCl
- Potency [2]: > 92 µM (inactive)
- Potency [12]: 50.1 µM (active)
- Potency [13]: 50.1 µM (active)
- outcome [8]: inactive
- max response [14]: 19.2%
- Potency [15]: inactive
- max response [16]: 18.2%
- max response [17]: -7.04% (inactive)
- activity change % (negative = inhibition) [9]: -17.8% (inactive) and -7.56% (inactive)

SMILES: CCOCN(C(=O)CCl)c1c(C)cccc1CC
- Potency [5]: 50.1 µM (active)

SMILES: CCNc1nc(Cl)nc(NC(C)C)n1
- Potency [1]: > 92 µM (inactive)
- Potency [2]: > 92 µM (inactive)
- Potency [3]: inactive
- caspase-3 activation [4]: 0.071% (inactive)
- Potency [5]: inactive
- Potency [12]: inactive
- Potency [13]: inactive
- Potency [6]: inactive
- Potency [7]: inactive
- outcome [8]: inactive
- max response [14]: 15.9% and 26.8%
- Potency [15]: inactive
- max response [16]: 3.95% and -7.9%
- max response [17]: -16% (inactive) and 6.8% (inactive)
- activity change % (negative = inhibition) [9]: -11.1% (inactive) and -4.42% (inactive)
- outcome [10]: inactive

SMILES: COP(=S)(OC)Oc1ccc([N+](=O)[O-])cc1
- Potency [1]: > 92 µM (inactive)
- Potency [2]: > 92 µM (inactive)
- Potency [3]: inactive
- caspase-3 activation [4]: 4.38% (inactive)
- Potency [5]: inactive
- Potency [12]: inactive
- Potency [13]: inactive
- Potency [6]: inactive
- Potency [7]: inactive
- outcome [8]: inactive
- max response [14]: -22.5% and 4.79%
- Potency [15]: inactive
- max response [16]: -15.3% and -6.14%
- max response [17]: -10.1% (inactive) and -10.7% (inactive)
- activity change % (negative = inhibition) [9]: -2.23% (inactive) and 4.43% (inactive)
- outcome [10]: inactive

From PubChem BioAssay (NCATS)
